# Compound activity deposited in PubChem BioAssay by National Center for Advancing Translational Sciences (NCATS).
# HCV inh: qHTS Assay for Inhibitors of Hepatitis C Virus (HCV); Potency, µM (top dose mostly 41.8 µM), without a hit: at the highest dose activity change, negative = inhibition, hits mostly inhibitors; Huh7.5.1 HCVcc-Cre infection, luciferase reporter, 44 h; 340,000 tested, 3.4% active; active means well fitted inhibition curve with a large enough effect; inconclusive means small, poorly fitted or top-dose-only effect, or another doubt; inactive means no such curve, though single readings can be large or run the other way; further: potency means the concentration at half of the fitted maximal effect
#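 Compounds are dispensed onto cells plated 4 h earlier at 1,000 per well, with HCVcc-Cre virus (about 0.5 moi) added next. Following 44 h of culture, luminescent signal is measured for 15 sec after 15 min with substrate at room temperature.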
# VACV Venus inh: qHTS for Stage-Specific Inhibitors of Vaccinia Orthopoxvirus: Venus Reporter Primary qHTS; Potency, µM (highest dose often 36.5 µM), inactives show at the highest dose activity change, negative = inhibition, actives largely listed as inhibitors; Vaccinia virus Venus reporter expression, fluorescence; 330,000 tested, 0.46% active; calls by dose curve; tested in A549 cells; further: potency means the concentration at half of the fitted maximal effect; nearly all actives have a fitted effect of over 30% in size
# HCMV antiviral: qHTS Assay for inhibitors of the human cytomegalovirus (HCMV); HFF cells, HCMV-luciferase reporter, 72 h; active compounds read low; activity change, negative = inhibition, % at 57.5 µM; 410,000 tested, 4.5% active; in the data active means activity change below about -60%; inconclusive means no clear call, values can overlap the other calls; inactive means above about -39%
#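 Inhibition of viral replication was scored as loss of reporter luminescence in HFFs infected with HCMV-luciferase (MOI 1 PFU/cell) for 72 h; compounds tested at 2 doses, normalized to buffer and Salinomycin controls.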
# LASV entry inh: qHTS for Inhibitors of binding or entry into cells for Lassa Virus; Lassa virus pseudotype entry inhibition, cell reporter; Potency, µM (titrated, usually from 37.9 µM), inactives show at the highest dose activity change, negative = inhibition, actives largely listed as inhibitors; 300,000 tested, 1.2% active; calls by dose curve; tested in HEK293 cells; further: potency means the concentration at half of the fitted maximal effect; nearly all actives have a fitted effect of over 50% in size
# MARV entry inh: qHTS for inhibitors of binding or entry into cells for Marburg Virus; 300,000 tested, 1.8% active; Marburg virus pseudotyped entry inhibition, cell reporter; Potency, µM (series often up to 37.8 µM), for inactives: at the highest dose activity change, negative = inhibition, most hits filed as inhibitors; AID 540276, 2011; calls by dose curve; tested in HEK293 cells; further: potency means the concentration at half of the fitted maximal effect
# VACV mCherry inh: qHTS for Stage-Specific Inhibitors of Vaccinia Orthopoxvirus: mCherry Reporter Primary qHTS; Vaccinia virus mCherry reporter infection, fluorescence; Potency, µM (doses to about 36.5 µM), for the others: top-dose activity change, negative = inhibition, most hits filed as inhibitors; 310,000 tested, 0.63% active; AID 720579, 2013; calls by dose curve; tested in A549 cells; further: potency means the concentration at half of the fitted maximal effect; nearly all actives have a fitted effect of over 35% in size
# * = called active by the depositor; i = inactive; ? = inconclusive; nt = no result shown; [ ] = another dose, or the depositor's remark. Most compounds without a hit are left out; they make up all but 7.8% or so of the library. On the % scale 0 is the no-effect control and ±100 the full control effect.
SMILES,HCV inh,VACV Venus inh,HCMV antiviral,LASV entry inh,MARV entry inh,VACV mCherry inh
O=C1O/C(=C/Br)CCC1c1cccc2ccccc12 (stereo not drawn),nt,nt,nt,21µM*,10µM*,nt
CCCCCCCC[n+]1cccc2c3ccccc3ccc21,1.4µM*,?,-97*,nt,nt,-27%
Cc1ccc(-c2[nH]nc(N)c2N=Nc2cccc(Cl)c2C)cc1,?,?,-28,?,20µM*,?
O=[N+]([O-])c1cc(S(=O)(=O)Oc2ccccc2)ccc1Cl,?,?,-89*,?,?,?
COc1ccc(-n2c(-c3ccccc3)nnc2-c2ccc(Cl)cc2)cc1,16%,9%,8,1%,10%[46.1 µM],-2%
CCCCN(CC)C(=O)c1nn(-c2ccc(OC)cc2)c(=O)c2c1c1ccccc1n2C,nt,-10%,-29,-12%[46.1 µM],-28%[46.1 µM],-6%
O=C(Nc1ncccc1O)c1ccc2c(c1)OCCO2,7%,-19%,1,?,?,?
CC(C)(C)c1csc(NNC(=O)c2ccc(Br)cc2)n1,?,?,-97*,?,?,?
CN1CCN(C(=S)c2ccc(OCC(=O)Nc3cccc(C(F)(F)F)c3)cc2)CC1,?,?,-63*,?,?,-19%[1.46 µM]
c1ccc2nc(N3CCCC3)c(N3CCCC3)nc2c1,-19%,-8%,-7,5%,-2%[46.1 µM],-3%
COC(=O)c1ccccc1NC(=O)c1ccccc1OC,11µM*,-15%,8,-12%,-11%,nt
COc1cc(Cn2c3ccc(NC(=O)CCc4ccccc4)cc3c(=O)n2C)ccc1F,nt,-30%,-19,nt,nt,?
CCC(C)(C)n1nnnc1CN(Cc1ccc(Cl)cc1)Cc1ccco1,?,-4%,-64*,-9%,?,-26%
COc1cc(C(=O)NCCC(=O)NC2CCCc3ccccc32)cc(OC)c1OC (stereo not drawn),-4%,-14%,17,1%[46.1 µM],?,i
COc1ccc(-c2nc3cc(F)ccc3nc2C(=O)Nc2c(C)cccc2C)cc1,nt,nt,16,nt,nt,nt
COc1ccc(/C=N/NC(=O)Cc2cccs2)cc1,8%,nt,79,nt,nt,nt
CCCCCCCCCC[n+]1cccc2c3ccccc3ccc21,4µM*,nt,-108*,nt,nt,nt
COC(=O)[C@@H]1[C@@H](CO)[C@@H]2Cn3c(cccc3=O)[C@@H]2N1C(=O)c1ccccc1,nt,nt,-5,nt,nt,nt
CC(=O)N1CCc2cc(Br)cc(S(=O)(=O)CCC(=O)Nc3ccc(C)cc3Cl)c21,nt,-15%,-23,?,-4%[46.1 µM],-21%
COc1cc(C(NC(=O)C(F)(F)F)c2cc3ccccc3o2)cc(OC)c1OC (stereo not drawn),nt,nt,nt,?,5%[14.2 µM],nt
Cc1ccn2c(Nc3ccccc3C)c(-c3ccncc3)nc2c1,-24%,-24%,-67*,18%[46.1 µM],3%[46.1 µM],?
FC(F)(F)c1ccc(CN2C[C@@H]3C(c4ccc(C(F)(F)F)cc4)C4(c5cccnc5)CC3(C4)[C@H]2c2ccccc2)cc1 (stereo partly drawn),10%,-29%,-73*,nt,nt,-4%
O=C(NCc1ccccc1)Nc1cccn(Cc2c(F)cccc2Cl)c1=O,?,nt,-74*,nt,nt,nt
COC(=O)c1sccc1NC(=O)c1ccncc1,-6%,3%,22,-16%,0.1µM*,-5%
O=[N+]([O-])c1ccc(-c2ccc(/C=N/n3cnnc3)o2)c(Br)c1,-10%,nt,-90*,nt,nt,nt
SMILES,HCV inh,VACV Venus inh,HCMV antiviral,LASV entry inh,MARV entry inh,VACV mCherry inh
Cc1nn2c(=O)cc(COC(=O)c3ccc(NC(=O)c4cccc(Br)c4)cc3)nc2s1,nt,-26%,11,14%[46.1 µM],nt,-7%
COc1ccc(CN(C)C(=O)c2cccc(S(=O)(=O)N3CCN(c4ccccc4)CC3)c2)c(OC)c1OC,8.9µM*,-28%,-70*,?,?,?
COc1ccc2cc(CN(Cc3ccco3)C(c3nnnn3C3CCCCC3)C(C)C)c(=O)[nH]c2c1 (stereo not drawn),?,-16%,-24,8%,0%,nt
Oc1cccc2cc(Nc3ccccc3)cnc12,nt,nt,-101*,nt,nt,nt
COc1ccc(NC(=O)Nc2cccc(F)c2)c(OC)c1,-27%,-18%,30,24%[46.1 µM],16%[46.1 µM],-1%
COc1cc(OC)c(NC(=O)CCS(=O)(=O)c2ccc3c(c2)oc(=O)n3C)cc1Cl,nt,1%,12,29%[46.1 µM],nt,-7%
OC(CN1CCOCC1)CN1CCOCC1,2%,5%,-65*,3%,0%,i
CCCCOc1ccc(-c2c(C#N)c(N)nc(SCC(N)=O)c2C#N)cc1,5µM*,?,33,4.5µM*,?,nt
Cc1nc2ccccc2c(=O)n1NC(=O)c1c(O)c2c(n(CC(C)C)c1=O)CCCC2,?,nt,?,4%,?,nt
COc1ccc(/C=C(\C)C(=O)NO)cc1,nt,-13%,nt,nt,nt,-3%
CN(C)S(=O)(=O)N1CCC(Oc2cccc(C(=O)N3CCCCCC3)c2)CC1,?,-12%,-14,?,?,-4%
COc1ccc(/C=C/c2cc(O)cc(O)c2)cc1,nt,0%,nt,nt,nt,i
CN(C)c1ccc(-[n+]2c(-c3ccccc3)cc(-c3ccccc3)cc2-c2ccccc2)cc1,7.1µM*,?,-99*,?,?,-20%
COc1cccc(/C=C/c2nc(C#N)c(NC3CCCCC3)o2)c1,nt,-29%,-6,11%[46.1 µM],22%[46.1 µM],?
CC(C)(C)C(=O)/C(=C/c1ccc(Cl)cc1)n1cncn1,?,nt,-102*,nt,nt,nt
CCCCc1c(C)nc2c(-c3ccc(Cl)cc3)c(C)[nH]n2c1=O,nt,?,-7,-10%[46.1 µM],9%[46.1 µM],11µM*
COc1ccc(C(=O)c2oc3ccccc3c2NC(=O)COc2ccccc2)cc1,nt,?,-26,4%[46.1 µM],nt,?
Cc1ccc2cc(C)c3nnc(SCC(=O)NCc4ccco4)n3c2c1,-14%,nt,-5,-3%,-11%,nt
C[C@@H]1COc2cc(F)ccc2S(=O)(=O)N1,nt,nt,nt,-7%[46.1 µM],nt,nt
